# Screens as filed in PubChem.
# The list is not random: actives were taken first. Their share in the collection is about 8.3%.
# MARV entry inh: qHTS for inhibitors of binding or entry into cells for Marburg Virus | Potency, µM (top dose mostly 37.8 µM), for the others: top-dose activity change, negative = inhibition, actives largely listed as inhibitors | 300,000 tested, 1.8% active | Marburg virus pseudotyped entry inhibition, cell reporter; calls by dose curve; tested in HEK293 cells; further: potency means the concentration at half of the fitted maximal effect
# HCV inh: qHTS Assay for Inhibitors of Hepatitis C Virus (HCV). 340,000 tested, 3.4% active. Potency, µM (titrated, usually from 41.8 µM), for the others: at the top dose activity change, negative = inhibition, usual class: inhibitors. Huh7.5.1 HCVcc-Cre infection, luciferase reporter, 44 h; further: potency means the concentration at half of the fitted maximal effect
#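 A cell-based infection assay in which seeded cells (1,000 per well) receive test compound after 4 h, are inoculated with HCVcc-Cre at approximately 0.5 moi, and are incubated 44 h before luminescence detection.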
# Lassa entry inh: qHTS for Inhibitors of binding or entry into cells for Lassa Virus; 300,000 tested, 1.2% active; Lassa virus pseudotype entry inhibition, cell reporter; AID 540256, 2011; Potency, µM (top dose mostly 37.9 µM), without a hit: top-dose activity change, negative = inhibition, hits mostly inhibitors; calls by dose curve; tested in HEK293 cells; further: potency means the concentration at half of the fitted maximal effect; nearly all actives have a fitted effect of over 50% in size
# FMDV antiviral: High Throughput Screening for Foot and Mouth Disease Virus Antivirals | FMDV antiviral cell-based qHTS | Potency, µM (series often up to 57.9 µM), for inactives: top-dose activity change, negative = inhibition, actives largely listed as inhibitors | 410,000 tested, 1.2% active | AID 1159524, 2015; calls by dose curve; tested in HEK293T cells; further: read-out not given here; potency means the concentration at half of the fitted maximal effect; nearly all actives have a fitted effect of over 45% in size
# Giardia FBPA inh: qHTS Assay for Inhibitors of Fructose-1,6-bisphosphate Aldolase from Giardia Lamblia. Potency, µM (series often up to 59.6 µM), for the others: at the highest dose activity, negative = inhibition, hits mostly inhibitors. AID 2451, 2010. purified Giardia FBPA. A8B2U2. 290,000 tested, 0.71% active; further: potency means the concentration at half of the fitted maximal effect; nearly all actives have a fitted effect of over 55% in size
# Target sequence (A8B2U2 whole entry, looked up): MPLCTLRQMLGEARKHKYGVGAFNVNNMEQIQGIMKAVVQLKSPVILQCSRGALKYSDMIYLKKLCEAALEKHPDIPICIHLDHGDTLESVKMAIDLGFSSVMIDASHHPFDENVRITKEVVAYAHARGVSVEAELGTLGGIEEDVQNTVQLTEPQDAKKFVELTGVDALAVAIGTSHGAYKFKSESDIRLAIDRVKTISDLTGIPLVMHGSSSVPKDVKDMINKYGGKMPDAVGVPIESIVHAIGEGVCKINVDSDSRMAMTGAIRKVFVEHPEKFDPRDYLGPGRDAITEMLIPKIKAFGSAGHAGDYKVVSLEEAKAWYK
#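 40 nM FBPA preincubated 10 min at RT with compound (up to 57.5 uM final), then substrate plus GAPDH/TPI/NAD/arsenate coupling and diaphorase/resazurin added. Fluorescence read after 20 min at RT, 525/598 nm.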
# HCMV antiviral: qHTS Assay for inhibitors of the human cytomegalovirus (HCMV); HFF cells, HCMV-luciferase reporter, 72 h; hits give low values; activity change, negative = inhibition, % at 57.5 µM; 410,000 tested, 4.5% active; in the data active means activity change below about -60%; inconclusive means no clear call, values can overlap the other calls; inactive means above about -39%
#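 Two compound doses tested in HFFs infected with HCMV-luciferase, MOI 1 PFU/cell, 72 h at 37C. Lysate luminescence read with OneGlo; data normalized against buffer-only and 10uM Salinomycin inhibitor controls.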
# Starred values were filed as active, the others as inactive; u = inconclusive; x = no result given; + = active, no number; ! = not confirmed by another sample; [ ] = dose if it differs, or a comment. Unless noted, the call rests on the fitted dose curve; in most records, active means well fitted curve in the direction sought with a large enough effect; inconclusive means small, poorly fitted or top-dose-only effect, or another doubt; inactive means no such curve, though single readings can be large; an effect the other way counts as inactive or inconclusive. On the % scale 0 is the no-effect control and ±100 the full control effect.
SMILES,MARV entry inh,HCV inh,Lassa entry inh,FMDV antiviral,Giardia FBPA inh,HCMV antiviral
COc1ccc(Cl)cc1NC(=O)CSc1nc(=O)[nH]c2c1CCC2,x,x,-0.1%[46.1 µM],-17.8%,x,16.5
COc1ccc(-c2csc(Nc3cccnc3)n2)cc1,-29.8%,10µM*,-17.1%,32.1%,-9.4%,13.8
CCN(CC)CCCNCC(=O)Nc1ccc2c(c1)CCC2,x,10µM*,x,56.6%,u,19.0
Cc1[nH]c2ccccc2c1/C=N/NC(=O)c1cc(-c2ccncc2)nc2ccccc12,x,10µM*,x,-12.4%,x,8.4
CCn1c(=O)c2cc(C(=O)Nc3ccc(OC)cc3OC)sc2c2ccccc21,x,-8.0%,x,-19.7%,6.7%,-19.5
CC(=O)OCC(COC(C)=O)(CN1C(=O)c2ccccc2C1=O)CN1C(=O)c2ccccc2C1=O,x,x,x,x,x,0.5
COc1ccc(Nc2ncnc3onc(-c4ccc(Cl)cc4)c23)cc1Cl,7.08µM*,x,12.6µM*,u,x,-24.9
COc1ccccc1CCNC(=O)C(=O)NCC1OCCCN1S(=O)(=O)c1ccc(F)cc1C (centres undefined),-19.6%,10µM*,u,-25.4%,x,-75.1*
COc1ccc(/C=N/Nc2cc(C)nc3c(C)cccc23)cc1,x,12.6µM*,x,24.4%,9.6%,-23.5
O=C(O)COc1ccccc1/C=N/NC(=O)c1cc(-c2ccccc2)nc2ccccc12,-5.5%,12.4%,4.1%,-8.4%,-6.8%,+
CCC(C)NC(=O)CN(c1ccc(OC)cc1)S(=O)(=O)c1ccccc1 (centres undefined),u,7.0%,17.6%,-5.1%,-6.6%,-9.6
CCCNS(=O)(=O)c1cccc(C(=O)NC2CCCc3ccccc32)c1 (centres undefined),1.4%,-20.2%,18.3µM*,4.9%,-6.2%,15.0
Cn1cc(-c2nc3cncnc3n(CCN)c2=O)c2ccccc21,x,x,x,-24.6%,-13.7%,x
O=C(Nc1ccc(N2CCOCC2)c(S(=O)(=O)Nc2ccccc2Cl)c1)c1ccc(F)cc1,u,10µM*,u,24.4%,x,28.9
Cn1c(=O)c2cc(S(=O)(=O)Nc3cc(C(=O)O)cc(C(=O)O)c3)ccc2n(C)c1=O,1.7%,8.6%,-4.4%,-11.0%,10.4%,5.5
O=C1CCc2cc(S(=O)(=O)N3CCC(C(=O)NCCC4=CCCCC4)CC3)ccc2N1,x,-7.5%,x,-12.7%,2.6%,-98.5*
Cc1ccc(S(=O)(=O)/N=C2\C=C(NS(=O)(=O)c3ccccc3)C(=O)c3ccccc32)c(C)c1,-0.3%[46.1 µM],-1.0%,-15.3%,34.5%,x,-90.6*
CCN1CCN(CCCNC(=O)c2ccc3c(c2)NC(=O)/C(=C\c2cccc(C)c2)S3)CC1,x,1.78µM*,x,-23.3%,x,u
COc1ccc(CCC(=O)Nc2ccc(OC)c(S(=O)(=O)N3CCCCC3)c2)cc1OC,x,10µM*,x,u,x,-19.7
CCOc1cccc(C(=O)Nc2nnc(-c3ccco3)s2)c1,3.98µM*,0.6%,u,-37.8%,-24.9%,55.3
CCCCC(=O)N/N=C/c1ccc(-c2ccc([N+](=O)[O-])cc2)o1,-30.8%[46.1 µM],u,-9.6%,-13.2%,-0.4%,u
O=C(c1cc(S(=O)(=O)N2CCN(c3ccccc3)CC2)ccc1Cl)N1CCCC(C(F)(F)F)C1 (centres undefined),u,7.94µM*,u,u,x,-82.1*
O=C(N/N=C/c1cccs1)c1cccc(NC(=O)c2ccc(Cl)cc2)c1,4.2%,1.0%,u,x,3.9%,-97.1*
O=C(Nc1ccc2nc3ccccc3nc2c1)c1ccccc1,u,u,11.2µM*,-24.0%,-11.3%,91.4
COc1cccc(N2CCN(c3c4c(nc5nncn35)CCC4)CC2)c1,u,x,-21.4%[46.1 µM],u,x,-94.7*
SMILES,MARV entry inh,HCV inh,Lassa entry inh,FMDV antiviral,Giardia FBPA inh,HCMV antiviral
Cc1ccc(S(=O)(=O)CCC(=O)Nc2cc(C)on2)cc1,x,x,x,-15.3%,x,-0.1
S=c1[nH]nc(CN2CCCCC2)n1Cc1ccccc1,1.7%[46.1 µM],8.9%,u,-13.2%,-1.4%,-81.9*
c1ccc(-c2ccc3c(c2)c2c4n3CCN=C4CCC2)cc1,25.9µM*,u,-5.4%,0.0%,0.6%,-15.1
CCOc1ccc(/C=C2\SC(=S)N(CCC(=O)N(CCO)c3ccccc3)C2=O)cc1,u,u,u,-18.8%,-1.3%,-99.9*
Cc1ccc(C)c(CN2C(=O)c3ccccc3S(=O)(=O)c3ccc(C(=O)N4CCc5ccccc54)cc32)c1,u,x,-20.0%[46.1 µM],12.7%,x,-24.2
Nc1cc2nsnc2cc1Br,u,u,-46.5%,u,u,-107.0*
CCCC(=O)Nc1cccc(NC(=O)c2ccc3c(c2)OCCO3)c1,-8.8%,u,-0.7%,0.0%,-0.6%,-35.5
CC1CCCCC1NC(=S)NC(=O)c1sc2ccccc2c1Cl (centres undefined),-7.2%,-0.7%,6.1%,7.3%,-11.8%,-11.0
COc1cc2c(C#N)c(N3CCc4ccccc4C3)nc(N)c2c(N)n1,u,u,7.4%,0.0%,1.77µM*,13.8
COc1ccc(/C=C/C(=O)c2cc(Br)ccc2OC(=O)c2ccco2)cc1OC,5.8µM*!,9.0%,u,11.5%,2.3%,20.6
Cn1c(=N)n(CC(=O)c2ccc(Br)s2)c2ccccc21,u,u,u,19.9%,0.8%,5.6
C#CCCCCCCCCCCCC(=O)CC(O)COC(C)=O (centres undefined),x,x,x,-6.1%,-3.8%,x
OC1CCC(Nc2nccc3[nH]c(-c4ccccc4Cl)nc23)CC1 (centres undefined),x,x,x,x,x,-11.0
Cc1cccc(NC(=O)c2ccc(F)c(S(=O)(=O)N3CCN(c4ccc(F)cc4)CC3)c2)c1,x,x,u,u,x,-73.3*
COc1ccccc1NC(=O)CSc1nnc(COc2ccc(Cl)cc2)n1Cc1ccco1,-15.7%,11.2µM*,-9.4%,-16.9%,-0.5%,27.9
CCOC(=O)C1(C)C=C(Nc2ccc(O)cc2)C(=O)N1c1ccc(O)cc1 (centres undefined),u,3.6%,-16.1%,-13.9%,u,-70.4*
CCC1CN(C(=O)N2CCC(C(=O)NCCC3=CCCCC3)CC2)c2cc(C)ccc2O1 (centres undefined),x,x,-19.8%[46.1 µM],u,x,128.9
O=C(c1cccs1)N1CCC(c2nc3c(nnn3Cc3ccccc3Cl)c(=O)[nH]2)CC1,-7.0%[46.1 µM],0.7%,7.94µM*,6.5%,-3.4%,69.6
O=C1C(=C2SCCCS2)CC/C1=C\c1ccc(F)cc1,2.51µM*,0.1%,1.12µM*,5.01µM*,1.4%,-91.0*
